# Laboratory results reported in article PMC7862700, “An all-to-all approach to the identification of sequence-specific readers for epigenetic DNA modifications on cytosine”.
# What was measured:
# Assay in all cases: DAPPL (digital affinity profiling via proximity ligation, sequencing); 10 mM Tris-HCl pH 7.5, 50 mM NaCl, 1 mM DTT, 4% glycerol, room temperature, 30 min; GST-TFs on glutathione beads, 16-mer random dsDNA library, 0.1% formaldehyde crosslink after washing; high values mean tight binding
# FEV = molecular target: T1, FEV (Homo sapiens, UniProt Q99581 1-238); settings: protein: recombinant; tags: N-terminal GST; dsDNA, one strand shown
# T1 sequence: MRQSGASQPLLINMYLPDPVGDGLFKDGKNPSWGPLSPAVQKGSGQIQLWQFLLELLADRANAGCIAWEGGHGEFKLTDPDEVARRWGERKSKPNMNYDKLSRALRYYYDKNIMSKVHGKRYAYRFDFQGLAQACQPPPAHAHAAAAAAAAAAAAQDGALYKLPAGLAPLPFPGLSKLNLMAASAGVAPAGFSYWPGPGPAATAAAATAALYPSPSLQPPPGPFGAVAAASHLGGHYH
# In short: (§1)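 GST fusions of human transcription factors were expressed in yeast and captured with glutathione beads. Once given DNA barcodes and pooled alongside a tag-only sample, they were incubated for 30 min at room temperature with 200 nmole of a random double-stranded 16-mer DNA library in Tris/NaCl/DTT/glycerol buffer, then washed, crosslinked (0.1% formaldehyde), proximity-ligated, PCR-amplified and sequenced on an Illumina NextSeq500. The binding signal of each hexamer is its read frequency for a factor divided by its frequency for the tag-only sample.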
# ETV5 = ETV5 (Homo sapiens, UniProt P41161 1-510); settings: protein: recombinant; tags: N-terminal GST; dsDNA, one strand shown
# In short: as §1
# HSF1 = HSF1 (Homo sapiens, UniProt Q00613 1-529); settings: protein: recombinant; tags: N-terminal GST; chain copies: 3; dsDNA, one strand shown
# In short: as §1
# SPIC = molecular target: T2, SPIC (Homo sapiens, UniProt Q8N5J4 1-248); settings: protein: recombinant; tags: N-terminal GST; dsDNA, one strand shown
# T2 sequence: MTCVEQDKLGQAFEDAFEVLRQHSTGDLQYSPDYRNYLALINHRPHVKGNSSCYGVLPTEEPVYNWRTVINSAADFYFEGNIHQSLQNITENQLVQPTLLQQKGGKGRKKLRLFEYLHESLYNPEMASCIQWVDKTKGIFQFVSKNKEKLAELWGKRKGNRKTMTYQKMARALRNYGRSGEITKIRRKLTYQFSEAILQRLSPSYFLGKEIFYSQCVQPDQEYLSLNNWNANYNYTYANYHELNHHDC
# In short: as §1
# ELF4 = ELF4 (Homo sapiens, UniProt Q99607 1-663); settings: protein: recombinant; tags: N-terminal GST; dsDNA, one strand shown
# In short: as §1
# ELK4 = molecular target: T3, ELK4 (Homo sapiens, UniProt P28324-2 1-405); settings: protein: recombinant; tags: N-terminal GST; dsDNA, one strand shown
# T3 sequence: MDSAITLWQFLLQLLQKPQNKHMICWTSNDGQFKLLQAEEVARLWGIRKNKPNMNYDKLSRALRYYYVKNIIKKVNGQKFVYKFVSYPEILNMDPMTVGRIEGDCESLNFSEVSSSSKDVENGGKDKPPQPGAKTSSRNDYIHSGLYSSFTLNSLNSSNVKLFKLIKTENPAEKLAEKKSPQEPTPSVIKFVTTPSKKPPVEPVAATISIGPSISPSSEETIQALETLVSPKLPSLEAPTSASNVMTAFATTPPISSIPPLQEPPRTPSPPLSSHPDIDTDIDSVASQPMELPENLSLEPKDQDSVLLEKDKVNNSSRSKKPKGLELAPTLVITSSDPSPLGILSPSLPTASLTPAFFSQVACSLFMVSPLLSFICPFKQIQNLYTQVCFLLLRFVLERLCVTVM
# In short: as §1
# ETV2 = molecular target: T4, ETV2 (Homo sapiens, UniProt O00321 1-342); settings: protein: recombinant; tags: N-terminal GST; dsDNA, one strand shown
# T4 sequence: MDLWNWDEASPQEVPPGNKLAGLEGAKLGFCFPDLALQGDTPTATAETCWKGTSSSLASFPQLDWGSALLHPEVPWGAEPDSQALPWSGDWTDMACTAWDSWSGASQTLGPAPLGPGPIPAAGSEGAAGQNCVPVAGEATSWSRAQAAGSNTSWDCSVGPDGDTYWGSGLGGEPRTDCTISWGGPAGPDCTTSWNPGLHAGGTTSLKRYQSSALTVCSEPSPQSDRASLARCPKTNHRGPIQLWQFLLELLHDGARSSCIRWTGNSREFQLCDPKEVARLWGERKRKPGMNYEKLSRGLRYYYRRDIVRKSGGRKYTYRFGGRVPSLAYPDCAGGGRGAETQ
# In short: as §1
# ELF3 = molecular target: T5, ELF3 (Homo sapiens, UniProt P78545 1-371); settings: protein: recombinant; tags: N-terminal GST; dsDNA, one strand shown
# T5 sequence: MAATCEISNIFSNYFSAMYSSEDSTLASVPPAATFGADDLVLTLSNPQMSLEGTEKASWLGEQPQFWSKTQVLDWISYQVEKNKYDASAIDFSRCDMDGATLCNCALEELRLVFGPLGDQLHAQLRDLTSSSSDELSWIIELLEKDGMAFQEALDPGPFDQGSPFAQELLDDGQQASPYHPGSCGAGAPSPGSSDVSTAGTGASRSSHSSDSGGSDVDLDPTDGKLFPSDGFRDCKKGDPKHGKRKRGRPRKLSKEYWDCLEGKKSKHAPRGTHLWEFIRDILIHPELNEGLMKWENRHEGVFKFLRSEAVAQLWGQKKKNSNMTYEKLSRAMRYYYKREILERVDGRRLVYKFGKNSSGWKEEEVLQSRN
# In short: as §1
# CRX = CRX (Homo sapiens, UniProt O43186 1-299); settings: protein: recombinant; tags: N-terminal GST; dsDNA, one strand shown
# In short: as §1
# ETV1 = ETV1 (Homo sapiens, UniProt P50549 1-477); settings: protein: recombinant; tags: N-terminal GST; dsDNA, one strand shown
# In short: as §1
# Sequence of ELF4 (Q99607 whole entry): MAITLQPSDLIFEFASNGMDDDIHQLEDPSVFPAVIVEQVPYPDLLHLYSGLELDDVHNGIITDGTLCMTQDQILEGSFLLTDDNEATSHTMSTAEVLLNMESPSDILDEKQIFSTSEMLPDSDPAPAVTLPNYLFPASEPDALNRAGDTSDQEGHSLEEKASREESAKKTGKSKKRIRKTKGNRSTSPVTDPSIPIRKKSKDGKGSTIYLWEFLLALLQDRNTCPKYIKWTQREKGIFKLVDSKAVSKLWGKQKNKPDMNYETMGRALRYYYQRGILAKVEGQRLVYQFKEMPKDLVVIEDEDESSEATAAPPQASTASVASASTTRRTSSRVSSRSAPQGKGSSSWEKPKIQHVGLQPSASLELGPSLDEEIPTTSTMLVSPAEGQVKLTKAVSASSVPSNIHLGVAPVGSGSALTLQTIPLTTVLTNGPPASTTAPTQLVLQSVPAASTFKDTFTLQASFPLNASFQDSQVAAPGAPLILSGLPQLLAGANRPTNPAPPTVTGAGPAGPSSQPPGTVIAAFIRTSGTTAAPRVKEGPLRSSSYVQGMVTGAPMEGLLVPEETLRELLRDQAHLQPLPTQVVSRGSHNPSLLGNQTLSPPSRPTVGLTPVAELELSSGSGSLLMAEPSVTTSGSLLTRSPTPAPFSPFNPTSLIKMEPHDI
# Sequence of CRX (O43186 whole entry): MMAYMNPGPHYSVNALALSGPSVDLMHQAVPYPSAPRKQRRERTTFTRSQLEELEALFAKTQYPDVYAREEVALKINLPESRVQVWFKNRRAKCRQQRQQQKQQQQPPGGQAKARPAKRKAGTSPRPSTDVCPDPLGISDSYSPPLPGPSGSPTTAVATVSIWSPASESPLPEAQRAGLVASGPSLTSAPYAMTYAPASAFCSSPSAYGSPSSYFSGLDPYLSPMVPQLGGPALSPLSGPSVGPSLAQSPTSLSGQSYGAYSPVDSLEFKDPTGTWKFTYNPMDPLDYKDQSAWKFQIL
# Sequence of ETV5 (P41161 whole entry): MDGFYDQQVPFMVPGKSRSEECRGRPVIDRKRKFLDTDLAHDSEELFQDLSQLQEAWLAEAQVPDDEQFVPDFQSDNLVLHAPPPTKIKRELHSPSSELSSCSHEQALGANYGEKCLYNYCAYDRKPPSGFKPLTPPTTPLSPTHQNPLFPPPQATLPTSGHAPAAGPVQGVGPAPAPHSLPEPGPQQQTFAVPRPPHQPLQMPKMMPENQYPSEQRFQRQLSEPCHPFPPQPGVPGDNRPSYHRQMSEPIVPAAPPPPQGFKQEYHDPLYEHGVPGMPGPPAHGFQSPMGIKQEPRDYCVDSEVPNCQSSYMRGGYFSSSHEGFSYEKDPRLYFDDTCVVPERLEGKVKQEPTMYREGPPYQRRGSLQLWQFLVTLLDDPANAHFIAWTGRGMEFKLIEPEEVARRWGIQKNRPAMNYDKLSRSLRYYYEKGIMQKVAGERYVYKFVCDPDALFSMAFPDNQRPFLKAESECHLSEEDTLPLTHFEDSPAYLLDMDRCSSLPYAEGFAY
# Sequence of ETV1 (P50549 whole entry): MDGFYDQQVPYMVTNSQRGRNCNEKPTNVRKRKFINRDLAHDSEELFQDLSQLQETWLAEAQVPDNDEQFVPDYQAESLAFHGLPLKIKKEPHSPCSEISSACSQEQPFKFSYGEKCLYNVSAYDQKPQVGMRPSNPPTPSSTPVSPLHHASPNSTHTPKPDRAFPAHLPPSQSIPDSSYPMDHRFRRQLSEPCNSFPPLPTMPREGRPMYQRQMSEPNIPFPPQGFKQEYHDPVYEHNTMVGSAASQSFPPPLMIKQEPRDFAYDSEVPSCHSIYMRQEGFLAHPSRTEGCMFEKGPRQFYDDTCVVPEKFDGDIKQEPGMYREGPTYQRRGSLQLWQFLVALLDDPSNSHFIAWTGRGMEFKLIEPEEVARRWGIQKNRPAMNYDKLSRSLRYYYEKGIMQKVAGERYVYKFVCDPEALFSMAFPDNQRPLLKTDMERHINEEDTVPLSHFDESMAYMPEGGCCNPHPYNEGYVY
# Sequence of HSF1 (Q00613 whole entry): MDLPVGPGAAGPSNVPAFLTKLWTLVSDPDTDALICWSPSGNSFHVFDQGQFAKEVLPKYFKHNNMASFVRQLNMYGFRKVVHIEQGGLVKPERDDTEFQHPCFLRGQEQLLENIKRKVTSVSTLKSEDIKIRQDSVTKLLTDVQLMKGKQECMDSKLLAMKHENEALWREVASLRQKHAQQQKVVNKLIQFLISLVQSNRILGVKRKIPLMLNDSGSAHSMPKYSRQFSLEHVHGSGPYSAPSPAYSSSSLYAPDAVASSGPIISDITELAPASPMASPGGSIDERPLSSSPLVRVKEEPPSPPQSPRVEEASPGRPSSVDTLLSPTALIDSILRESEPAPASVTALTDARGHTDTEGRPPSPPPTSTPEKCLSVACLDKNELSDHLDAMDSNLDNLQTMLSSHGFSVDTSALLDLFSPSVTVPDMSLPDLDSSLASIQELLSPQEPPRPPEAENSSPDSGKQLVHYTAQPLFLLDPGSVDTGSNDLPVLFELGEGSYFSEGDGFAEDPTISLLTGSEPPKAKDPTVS
Sequence,binding signal (FEV),binding signal (ETV5),binding signal (HSF1),binding signal (SPIC),binding signal (ELF4),binding signal (ELK4),binding signal (ETV2),binding signal (ELF3),binding signal (CRX),binding signal (ETV1)
CCGCAT,"1.49 fold enrichment (6-mer frequency, TF over GST control)","1.65 fold enrichment (6-mer frequency, TF over GST control)","1.13 fold enrichment (6-mer frequency, TF over GST control)","1.53 fold enrichment (6-mer frequency, TF over GST control)","1.62 fold enrichment (6-mer frequency, TF over GST control)","1.31 fold enrichment (6-mer frequency, TF over GST control)","1.52 fold enrichment (6-mer frequency, TF over GST control)","1.95 fold enrichment (6-mer frequency, TF over GST control)","1.19 fold enrichment (6-mer frequency, TF over GST control)","1.59 fold enrichment (6-mer frequency, TF over GST control)"
AATGCA,"1.31 fold enrichment (6-mer frequency, TF over GST control)","1.29 fold enrichment (6-mer frequency, TF over GST control)","1.11 fold enrichment (6-mer frequency, TF over GST control)","1.28 fold enrichment (6-mer frequency, TF over GST control)","1.3 fold enrichment (6-mer frequency, TF over GST control)","1.31 fold enrichment (6-mer frequency, TF over GST control)","1.25 fold enrichment (6-mer frequency, TF over GST control)","1.33 fold enrichment (6-mer frequency, TF over GST control)","1.14 fold enrichment (6-mer frequency, TF over GST control)","1.25 fold enrichment (6-mer frequency, TF over GST control)"
AATAAT,"1.28 fold enrichment (6-mer frequency, TF over GST control)","1.35 fold enrichment (6-mer frequency, TF over GST control)","1.93 fold enrichment (6-mer frequency, TF over GST control)","1.31 fold enrichment (6-mer frequency, TF over GST control)","1.24 fold enrichment (6-mer frequency, TF over GST control)","1.22 fold enrichment (6-mer frequency, TF over GST control)","1.34 fold enrichment (6-mer frequency, TF over GST control)","1.42 fold enrichment (6-mer frequency, TF over GST control)","2.41 fold enrichment (6-mer frequency, TF over GST control)","1.24 fold enrichment (6-mer frequency, TF over GST control)"
ACTACC,"1.55 fold enrichment (6-mer frequency, TF over GST control)","1.64 fold enrichment (6-mer frequency, TF over GST control)","1.09 fold enrichment (6-mer frequency, TF over GST control)","1.58 fold enrichment (6-mer frequency, TF over GST control)","1.66 fold enrichment (6-mer frequency, TF over GST control)","1.59 fold enrichment (6-mer frequency, TF over GST control)","1.72 fold enrichment (6-mer frequency, TF over GST control)","1.58 fold enrichment (6-mer frequency, TF over GST control)","1.1 fold enrichment (6-mer frequency, TF over GST control)","1.59 fold enrichment (6-mer frequency, TF over GST control)"
ACATCT,"1.29 fold enrichment (6-mer frequency, TF over GST control)","1.31 fold enrichment (6-mer frequency, TF over GST control)","1.36 fold enrichment (6-mer frequency, TF over GST control)","1.43 fold enrichment (6-mer frequency, TF over GST control)","1.29 fold enrichment (6-mer frequency, TF over GST control)","1.4 fold enrichment (6-mer frequency, TF over GST control)","1.29 fold enrichment (6-mer frequency, TF over GST control)","1.4 fold enrichment (6-mer frequency, TF over GST control)","1.19 fold enrichment (6-mer frequency, TF over GST control)","1.32 fold enrichment (6-mer frequency, TF over GST control)"
TTCCGC,"3.1 fold enrichment (6-mer frequency, TF over GST control)","3.42 fold enrichment (6-mer frequency, TF over GST control)","1.34 fold enrichment (6-mer frequency, TF over GST control)","3.62 fold enrichment (6-mer frequency, TF over GST control)","2.82 fold enrichment (6-mer frequency, TF over GST control)","2.57 fold enrichment (6-mer frequency, TF over GST control)","2.79 fold enrichment (6-mer frequency, TF over GST control)","3.06 fold enrichment (6-mer frequency, TF over GST control)","1.26 fold enrichment (6-mer frequency, TF over GST control)","3.17 fold enrichment (6-mer frequency, TF over GST control)"
GATCCT,"1.23 fold enrichment (6-mer frequency, TF over GST control)","1.27 fold enrichment (6-mer frequency, TF over GST control)","1.41 fold enrichment (6-mer frequency, TF over GST control)","1.21 fold enrichment (6-mer frequency, TF over GST control)","1.35 fold enrichment (6-mer frequency, TF over GST control)","1.24 fold enrichment (6-mer frequency, TF over GST control)","1.43 fold enrichment (6-mer frequency, TF over GST control)","1.03 fold enrichment (6-mer frequency, TF over GST control)","1.66 fold enrichment (6-mer frequency, TF over GST control)","1.34 fold enrichment (6-mer frequency, TF over GST control)"
